Compound activity: PubChem, National Center for Advancing Translational Sciences (NCATS)
Hits are enriched below; roughly 17% of the tested compounds scored in any of these assays.
TDP1 cell CPT = growth inhibition of DT40 Tdp1-/-;hTDP1 cells with camptothecin (screen for TDP1 inhibitors); Potency, µM (titrated, usually from 46.2 µM), actives largely listed as inhibitors; chicken DT40 Tdp1-/-;hTDP1 cells + 20 nM CPT, ATP luminescence, 48 h; 420,000 tested, 12% active; also: nearly all actives have a fitted effect of over 55% in size
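Chicken DT40 Tdp1-/- cells stably complemented with human TDP1 were seeded at 400 cells/well in medium containing 20 nM camptothecin, exposed to pin-transferred compounds, and grown at 37 °C for at least 48 hr. Viability was read as ATP luminescence.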
TDP1 cell noCPT = qHTS for Inhibitors of human tyrosyl-DNA phosphodiesterase 1 (TDP1): qHTS in cells in absence of CPT | Potency, µM (highest dose often 46.2 µM), most hits filed as inhibitors | AID 686978, 2013 | DT40 Tdp1-/- hTDP1 cells, no CPT, ATP luminescence, 48 h | 420,000 tested, 15% active; also: nearly all actives have a fitted effect of over 55% in size
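Camptothecin absent (DMSO only). Human TDP1-complemented DT40 knockout cells, 400 cells/well, 37 °C for minimum 48 hr; ATP measured via CellTiter-Glo, 30 min dark incubation, luminescence.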
HT1080 IDH1KD tx = toxicity to HT-1080 IDH1 knockdown cells (counter line) | 360,000 tested, 2% active | Potency, µM (titrated, usually from 46.1 µM), most hits filed as cytotoxic | HT-1080 IDH1 knockdown viability, ATP luminescence, 48 h
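Cytotoxicity counter-line: IDH1KD HT-1080, 48 h, CellTiter-Glo. Curves classed by r2, magnitude and activity.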
HT1080NT lethal = kills 2HG-producing HT-1080-NT fibrosarcoma cells; HT-1080-NT fibrosarcoma viability, CellTiter-Glo ATP luminescence, 48 h; Potency, µM (titrated, usually from 46.1 µM), most hits filed as cytotoxic; 360,000 tested, 1.6% active;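 also: NT is the 2HG producing partner of a matched IDH1 knockdown line; nearly all actives have a fitted effect of over 55% in size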
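Fibrosarcoma NT cells, 750 per well in 5% FBS RPMI, were exposed to compound for 48 hours. Viability: CellTiter-Glo luminescence.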
HepG2 tox = counter-screen for TGF-b inhibitors: cytotoxicity in HepG2 cells; HepG2 CAGA-GFP viability, ATP luminescence, 18 h; Potency, µM (doses to about 46.1 µM), usual class: cytotoxic; 410,000 tested, 0.76% active; AID 588856
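CellTiter-Glo luminescence gave cytotoxicity after 18 hours at 37 degrees C. The cells were HepG2 CAGA-GFP in 1% FBS DMEM, stimulated with 500 pg/mL TGF-beta after compound addition. %Activity was normalised to no-cell wells (complete cell-killing) and DMSO (no toxicity), and curves were fitted and classified.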
TGFb SMAD3 inh = TGF-b pathway inhibition; HepG2 CAGA-GFP TGF-b/SMAD3 reporter, GFP fluorescence, 18 h; TGF-beta stimulated, 500 pg/mL final; Potency, µM (doses to about 46.1 µM), most hits filed as inhibitors; 410,000 tested, 1.2% active; AID 588855; also: nearly all actives have a fitted effect of over 65% in size
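TGF-beta reporter screen: HEPG2 CAGA-GFP, 1% FBS, 500 pg/mL TGF-beta final, 18 h; per-cell GFP summed per well; curves fitted and categorized by class.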
A number is an active result; – = inactive; ? = inconclusive; · = no result given. Calls follow the shape of the dose curve; as a rule, active = well fitted curve in the direction sought with a large enough effect; inconclusive = small, poorly fitted or top-dose-only effect, or another doubt; inactive = no such curve, though single readings can be large; an effect the other way counts as inactive or inconclusive.

SMILES | TDP1 cell CPT | TDP1 cell noCPT | HT1080 IDH1KD tx | HT1080NT lethal | HepG2 tox | TGFb SMAD3 inh
COC(=O)c1ccc2c(=O)n(CCCCCC(=O)NCc3ccc(OC)cc3)c(=O)[nH]c2c1 | 23µM | ? | · | · | – | ?
NC(=S)N/N=C1/CCSc2ccc3ccccc3c21 | 3.7µM | 2.6µM | ? | 26µM | – | ?
O=[N+]([O-])c1ccc(NN=Cc2ccccc2)nc1 | – | – | – | – | – | –
O=C1CC(c2cccc([N+](=O)[O-])c2)c2ccc3ccccc3c2N1 (centres undefined) | 26µM | ? | ? | ? | – | ?
O=C(/C=C/c1ccc(F)cc1)NCCCN1CCN(CCCNC(=O)/C=C/c2ccc(F)cc2)CC1 | ? | 25.9µM | – | – | – | –
COc1cc2nc(C3CCC3)nc(N3CCN(c4ccccc4OC)CC3)c2cc1OC | 16.4µM | 16.4µM | – | – | – | ?
Cc1ccc(S(=O)(=O)N2CCN(C(=O)COC(=O)/C=C/c3ccc(F)cc3)CC2)c(C)c1 | ? | ? | – | – | – | –
CC(C)(C)C1CCc2c(sc(NC(=O)Cn3nnc(-c4cccc(C(F)(F)F)c4)n3)c2C#N)C1 (centres undefined) | – | – | · | · | – | –
Cc1c(C(=O)OCC2CCCO2)[nH]c2c1C(=O)CC(c1ccco1)C2 (centres undefined) | 3.66µM | 3.66µM | 2.91µM | ? | – | –
Cc1c(F)cccc1NS(=O)(=O)c1ccc(N2CCCC2=O)cc1 | – | – | – | – | – | –
O=C(c1ccco1)N1CCC[C@@]2(CCN(c3ccncc3)C2)C1 | – | – | · | · | · | ·
O=C(CSc1nc(=O)n(Cc2ccccn2)c2c1CCC2)Nc1ccccc1 | – | – | · | · | – | ?
Cc1cc(=O)[nH]c2ccc(S(=O)(=O)NCc3ccccc3)cc12 | – | – | – | – | – | –
CN1CCN(c2ccc(S(=O)(=O)N3CCOCC3)cc2NC(=O)COc2ccc(C#N)cc2)CC1 | – | – | – | – | – | –
CC(C)c1ccc(NC(=O)CN2C(=O)CSc3ccc(S(=O)(=O)N4CCCC4)cc32)cc1 | 16µM | 16µM | · | · | – | –
O=C(Nc1ccccc1)c1ccccc1OS(=O)(=O)c1ccccc1 | – | – | – | – | – | –
C=CCSc1nnc2n(-c3ccccc3OC)c(=O)c3c4c(sc3n12)CCC4 | ? | ? | – | – | – | ?
Cc1cc(C(=O)CN2C(=O)NC(C)(c3cc(F)ccc3F)C2=O)c(C)n1C1CC1 (centres undefined) | ? | 16µM | – | – | – | –
Cc1ccsc1C(=O)Nc1cccc(-n2cnnn2)c1 | – | – | – | – | – | –
N#Cc1c(Nc2ccccc2Cl)s[nH]c1=O | 15µM | 5.2µM | 16µM | ? | – | –
Cc1cc(C)c(C)c(S(=O)(=O)N2CCN(CC(=O)Nc3ccc([N+](=O)[O-])cc3)CC2)c1C | – | – | – | – | – | –
Cc1c(C(=O)N2CCN(Cc3ccccc3)CC2)oc2c1C(=O)CCC2 | – | – | – | – | – | –
COc1ccc2c(c1)c1c(c(=O)n(Cc3ccccc3)c(=O)n1Cc1ccccc1Cl)n2C | – | – | · | · | – | –
FC(F)(F)c1ccc2c(c1)nc1n2CCCC1 | – | – | – | – | – | –
COc1ccc([N+](=O)[O-])cc1NS(=O)(=O)c1cc(C(=O)N2CCN(C)CC2)ccc1OC | – | – | – | – | – | –
CCc1cc2c(=O)c(-c3ccc4c(c3)OCO4)coc2c(CN(C)C)c1O | 2.1µM | 3.7µM | – | – | – | –
CCN1CCN(Cc2c(O)ccc3c(C)c(-c4ccc(OC)cc4)c(=O)oc23)CC1 | ? | 23µM | · | · | – | ?
